Counter-ions that a name gives are not always drawn.
Experiments:
Conditions in all cases: incubation time: 27 h, anaerobic, 37 °C;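 for the amine columns active = adjusted P below 0.05 in both replicates with a change the same way and a mean fold change under 0.8 or over 1.25; inactive = the rest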
[1] = tested on: Clostridium sporogenes DSM 1664; test: growth (OD595) fold change vs plate DMSO controls (fold change (ratio)); higher = more growth
How it was run: (§1)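 Growth is calculated as fold change against the median of the DMSO control wells on each plate. Readings at 595 nm from anaerobic mGAM cultures (96-well, 27 h, 37 °C) were blank-subtracted, background-corrected with 20 µM compound solutions in water, and converted to OD by a calibration factor of 5. Fold changes above 1.5 were recorded as NA, and results are means of 2 biological replicates.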

[2] = tested on: Escherichia coli IAI1; test: as above
How it was run: as §1

[3] = tested on: Klebsiella aerogenes DSM 30053; test: as above
How it was run: as §1

[4] = tested on: Ruminococcus gnavus DSM 108212; test: as above
How it was run: as §1

[5] = tested on: Klebsiella aerogenes DSM 30053; test: fold change of Histamine concentration vs plate DMSO controls (fold change (ratio)); higher = more amine produced, active = hit call of the paper (significant change in both replicates, either direction)
How it was run: (§2)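 Amine values are fold changes relative to DMSO-only wells on the same plate. They derive from 27 h, 37 °C anaerobic mGAM cultures of four gut bacterial strains in 80 µL wells, dosed at 20 µM final, or 50 µM final for sweeteners. Extraction of the whole culture, LC–triple-quadrupole MS in dynamic MRM mode, external calibration curves and within-batch drift correction were used, with 2 biological replicates averaged.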

[6] = tested on: Clostridium sporogenes DSM 1664; test: fold change of Tryptamine concentration vs plate DMSO controls (fold change (ratio)); higher = more amine produced, active = hit call of the paper (significant change in both replicates, either direction)
How it was run: as §2

[7] = tested on: Ruminococcus gnavus DSM 108212; test: as above
How it was run: as §2

[8] = tested on: Escherichia coli IAI1; test: fold change of Putrescine concentration vs plate DMSO controls (fold change (ratio)); higher = more amine produced, active = hit call of the paper (significant change in both replicates, either direction)
How it was run: as §2

[9] = tested on: Klebsiella aerogenes DSM 30053; test: as above
How it was run: as §2

[10] = tested on: Escherichia coli IAI1; test: fold change of Cadaverine concentration vs plate DMSO controls (fold change (ratio)); higher = more amine produced, active = hit call of the paper (significant change in both replicates, either direction)
How it was run: as §2

[11] = tested on: Klebsiella aerogenes DSM 30053; test: as above
How it was run: as §2

[12] = tested on: Ruminococcus gnavus DSM 108212; test: fold change of 2-Phenylethylamine concentration vs plate DMSO controls (fold change (ratio)); higher = more amine produced, active = hit call of the paper (significant change in both replicates, either direction)
How it was run: as §2

| Compound | growth [1] | growth [2] | growth [3] | growth [4] | fold change of Histamine concentration [5] | fold change of Tryptamine concentration [6] | fold change of Tryptamine concentration [7] | fold change of Putrescine concentration [8] | fold change of Putrescine concentration [9] | fold change of Cadaverine concentration [10] | fold change of Cadaverine concentration [11] | fold change of 2-Phenylethylamine concentration [12] |
| --- | --- | --- | --- | --- | --- | --- | --- | --- | --- | --- | --- | --- |
| CC(C)C(=O)Nc1ccc([N+](=O)[O-])c(C(F)(F)F)c1 [Flutamide] (20 µM) | 0.955 | 1 | 0.938 | 1.32 | 1.02 (inactive) | 0.961 (inactive) | 1 (inactive) | 0.977 (inactive) | 1.01 (inactive) | 0.982 (inactive) | 0.981 (inactive) | 1.02 (inactive) |
| O=C1[C@H]2CCCC[C@H]2C(=O)N1CCCCN1CCN(c2nsc3ccccc23)CC1 [Perospirone hydrochloride] (20 µM) | 1.12 | 0.968 | 1.01 | 1.32 | 0.986 (inactive) | 1.02 (inactive) | 0.767 (inactive) | 0.989 (inactive) | 1.01 (inactive) | 1.03 (inactive) | 1.02 (inactive) | 0.819 (inactive) |
| CC[N+](CC)(CC)CCC(O)(c1ccccc1)C1CCCCC1 (stereo not drawn) [Tridihexethyl chloride] (20 µM) | 0.911 | 1 | 1.01 | 1.16 | 0.955 (inactive) | 1.17 (inactive) | 1.06 (inactive) | 0.812 (inactive) | 0.975 (inactive) | 0.857 (inactive) | 1.02 (inactive) | 1.03 (inactive) |
| Nc1nc(=O)c2nc(CNc3ccc(C(=O)N[C@@H](CCC(=O)O)C(=O)O)cc3)cnc2[nH]1 [Folic acid] (20 µM) | 0.939 | 1.08 | 0.988 | 0.783 | 0.93 (inactive) | 1.04 (inactive) | 0.955 (inactive) | 1.05 (inactive) | 0.997 (inactive) | 0.98 (inactive) | 1.01 (inactive) | 0.928 (inactive) |
| c1ccc(CNc2ncnc3nc[nH]c23)cc1 [Aminopurine, 6-benzyl] (20 µM) | 1.09 | 0.978 | 0.971 | 0.966 | 1.06 (inactive) | 0.971 (inactive) | 0.932 (inactive) | 1.03 (inactive) | 1.02 (inactive) | 1.02 (inactive) | 1 (inactive) | 0.856 (inactive) |
| CCC(=O)O[C@@H]1CC(=O)O[C@H](C)C/C=C/C=C/[C@H](O)[C@H](C)C[C@H](CC=O)[C@H](O[C@@H]2O[C@H](C)[C@@H](O[C@H]3C[C@@](C)(O)[C@@H](OC(=O)CC)[C@H](C)O3)[C@H](N(C)C)[C@H]2O)[C@H]1OC [Midecamycin] (20 µM) | 0.00179 | 0.905 | 0.965 | 0.164 | 0.412 (active) | 0.0271 (active) | 0.143 (active) | 0.909 (inactive) | 1.06 (inactive) | 1.05 (inactive) | 1.05 (inactive) | 0.141 (active) |
| CC[C@H](C)[C@H](N)C1=N[C@H](C(=O)N[C@@H](CC(C)C)C(=O)N[C@H](CCC(=O)O)C(=O)N[C@H](C(=O)N[C@H]2CCCCNC(=O)[C@H](CC(N)=O)NC(=O)[C@@H](CC(=O)O)NC(=O)[C@H](Cc3cnc[nH]3)NC(=O)[C@@H](Cc3ccccc3)NC(=O)[C@H]([C@@H](C)CC)NC(=O)[C@@H](CCCN)NC2=O)[C@@H](C)CC)CS1 [Bacitracin] (20 µM) | 1 | 1.05 | 1.02 | 0.0384 | 0.999 (inactive) | 1.02 (inactive) | 0.0521 (active) | 1.18 (inactive) | 1.01 (inactive) | 1.01 (inactive) | 1 (inactive) | 0.0535 (active) |
| Cc1cc(NC(=O)C2=C(O)c3ccccc3S(=O)(=O)N2C)no1 [Isoxicam] (20 µM) | 1.11 | 1.05 | 0.997 | 1.02 | 0.996 (inactive) | 1.02 (inactive) | 1.02 (inactive) | 1.03 (inactive) | 1.01 (inactive) | 0.969 (inactive) | 0.994 (inactive) | 0.947 (inactive) |
| C[C@H](CCC(=O)O)[C@H]1CC[C@H]2[C@@H]3CC[C@@H]4C[C@H](O)CC[C@]4(C)[C@H]3CC[C@]12C [Lithocholic acid] (20 µM) | 1.13 | 1.01 | 1.19 | 0.903 | 0.9 (inactive) | 1.03 (inactive) | 1.05 (inactive) | 1.06 (inactive) | 0.999 (inactive) | 0.975 (inactive) | 1.03 (inactive) | 1.09 (inactive) |
| c1ccc2cc3ccccc3cc2c1 [Anthracene] (20 µM) | 1.03 | 1.04 | 0.993 | 0.985 | 1.03 (inactive) | 1.03 (inactive) | 1.02 (inactive) | 1.01 (inactive) | 0.986 (inactive) | 0.976 (inactive) | 1.02 (inactive) | 0.963 (inactive) |
| Cn1cnc([N+](=O)[O-])c1Sc1ncnc2[nH]cnc12 [Azathioprine] (20 µM) | 1.11 | 1.03 | 0.993 | 1.49 | 0.991 (inactive) | 1.04 (inactive) | 0.965 (inactive) | 0.977 (inactive) | 0.99 (inactive) | 0.974 (inactive) | 0.992 (inactive) | 0.984 (inactive) |
| C[C@]12CC[C@@H]3c4ccc(O)cc4C[C@@H](CCCCCCCCC[S+]([O-])CCCC(F)(F)C(F)(F)F)[C@H]3[C@@H]1CC[C@@H]2O (stereo partly drawn) [Fulvestrant] (20 µM) | 1.25 | 1.06 | 1.03 | 1.13 | 0.97 (inactive) | 0.98 (inactive) | 1.2 (inactive) | 0.954 (inactive) | 0.979 (inactive) | 0.974 (inactive) | 1.02 (inactive) | 1.21 (inactive) |
| N=c1nc(N2CCCCC2)cc(N)n1O [Minoxidil] (20 µM) | 0.888 | 0.963 | 1.03 | 0.722 | 0.98 (inactive) | 0.937 (inactive) | 1.01 (inactive) | 0.982 (inactive) | 0.987 (inactive) | 0.995 (inactive) | 1.01 (inactive) | 1.05 (inactive) |
| CC(=O)N(CC(C)C(=O)O)c1c(I)cc(I)c(N)c1I (stereo not drawn) [Iocetamic acid] (20 µM) | 0.863 | 1.01 | 0.986 | 0.975 | 1.04 (inactive) | 1.05 (inactive) | 0.971 (inactive) | 1.09 (inactive) | 1 (inactive) | 0.988 (inactive) | 0.987 (inactive) | 0.924 (inactive) |
| COC(=O)Nc1nc2cc(Sc3ccccc3)ccc2[nH]1 [Fenbendazole] (20 µM) | 1 | 1.08 | 0.98 | 1.09 | 1.07 (inactive) | 0.986 (inactive) | 1 (inactive) | 1.05 (inactive) | 1.03 (inactive) | 0.967 (inactive) | 0.991 (inactive) | 1.02 (inactive) |
| O=S(=O)(O)c1cc(O)ccc1O [Ethamsylate diethylammonium salt] (20 µM) | 0.89 | 0.975 | 0.98 | 0.997 | 1.07 (inactive) | 0.982 (inactive) | 1.05 (inactive) | 0.989 (inactive) | 1.02 (inactive) | 1.02 (inactive) | 0.99 (inactive) | 1.09 (inactive) |
| Cc1ccc(N(CC2=NCCN2)c2cccc(O)c2)cc1 [Phentolamine hydrochloride] (20 µM) | 1.07 | 1 | 0.871 | 0.765 | 0.97 (inactive) | 1.03 (inactive) | 1 (inactive) | 1.05 (inactive) | 0.981 (inactive) | 0.652 (active) | 0.993 (inactive) | 1.01 (inactive) |
| CCC(=O)c1ccc(O)cc1 [Paroxypropione] (20 µM) | 0.967 | 0.989 | 0.996 | 1 | 1.03 (inactive) | 0.946 (inactive) | 1.02 (inactive) | 1.01 (inactive) | 1.02 (inactive) | 1.01 (inactive) | 1.01 (inactive) | 0.952 (inactive) |
| CC(C)c1c(C(=O)Nc2ccccc2)c(-c2ccccc2)c(-c2ccc(F)cc2)n1CC[C@@H](O)C[C@@H](O)CC(=O)O [Atorvastatin] (20 µM) | 1.02 | 1.03 | 1 | 1.28 | 1.15 (inactive) | 1.01 (inactive) | 1 (inactive) | 1.01 (inactive) | 1.02 (inactive) | 0.984 (inactive) | 0.998 (inactive) | 1.02 (inactive) |
| CCN(CC)Cc1cc(Nc2ccnc3cc(Cl)ccc23)ccc1O [Amodiaquine dihydrochloride dihydrate] (20 µM) | 0.973 | 0.964 | 0.915 | 1.02 | 1.03 (inactive) | 1.01 (inactive) | 1.01 (inactive) | 0.928 (inactive) | 1.01 (inactive) | 0.967 (inactive) | 0.978 (inactive) | 1.03 (inactive) |
| Nc1ccc(C(=O)NCC(=O)O)cc1 [Aminohippuric acid] (20 µM) | 0.256 | 0.163 | 0 | 0.295 | 0.944 (inactive) | 0.982 (inactive) | 1.03 (inactive) | 1.04 (inactive) | 1.01 (inactive) | 0.988 (inactive) | 1.01 (inactive) | 1.03 (inactive) |
| O=C1NCCN1CCN1CCC(c2cn(-c3ccc(F)cc3)c3ccc(Cl)cc23)CC1 [Sertindole] (20 µM) | 0.981 | 1.05 | 1.09 | 1.16 | 0.923 (inactive) | 0.952 (inactive) | 0.908 (inactive) | 1.31 (inactive) | 0.982 (inactive) | 0.999 (inactive) | 1 (inactive) | 1.09 (inactive) |
| CCN1CCCC(OC(=O)C(c2ccccc2)c2ccccc2)C1 (stereo not drawn) [Piperidolate hydrochloride] (20 µM) | 1.1 | 1.01 | 0.987 | 0.893 | 1.02 (inactive) | 1.07 (inactive) | 1.01 (inactive) | 1.02 (inactive) | 1 (inactive) | 1.02 (inactive) | 0.993 (inactive) | 1.06 (inactive) |
| CC(C)(C)C(=O)OCOC(=O)[C@@H]1N2C(=O)[C@@H](/N=C/N3CCCCCC3)[C@H]2SC1(C)C [Pivmecillinam hydrochloride] (20 µM) | 0.954 | 1.01 | 0.909 | 1.2 | 0.597 (active) | 1.01 (inactive) | 1.03 (inactive) | 1.02 (inactive) | 0.954 (inactive) | 1.46 (active) | 1.01 (inactive) | 1.03 (inactive) |
